The nature of assay [1]: qHTS assay to identify small molecule agonists of the hypoxia (HIF-1) signaling pathway - cell viability counter screen (AID 1224844; calls by dose curve; note: nearly all actives have a fitted effect of over 50% in size). In a few lines:
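Same wells as the HIF-1 reporter screen; ME-180 cells carrying HRE-bla, 17 hr treatment at 37C; CellTiter-Glo luminescence read after 30 min at room temperature.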

The nature of assay [2]: qHTS assay to identify small molecule agonists of H2AX (AID 1224845; active = well fitted activation curve with a large enough effect in the signal ratio in the repeat runs, not every such curve was filed as active; the % refers to the signal ratio). The gist of the method: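 Wild-type CHO-K1 cells, plated overnight, exposed 3hr at 37C to 15 concentrations (0.76% DMSO final). Lysed, then HTRF anti-pH2AX (S139) cryptate and anti-H2AX-d2 antibodies, 24 hr room temperature; 665/620 nm emission read.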
A short description of assay [3]: qHTS assay to identify small molecule agonists of the hypoxia (HIF-1) signaling pathway (AID 1224846; active = well fitted activation curve with a large enough effect in the signal ratio in the repeat runs, not every such curve was filed as active; the % refers to the signal ratio). In a few lines: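 In ME-180 cells bearing an HRE-bla construct, 17 h treatment with DMSO-dissolved compounds at 37C was followed by CCF4-AM loading to quantify reporter induction.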
Assay [4] is described as follows: qHTS assay to identify small molecule agonists of H2AX - cell viability counter screen (AID 1224847; calls by dose curve; note: top concentration of the series differs between compounds; nearly all actives have a fitted effect of over 30% in size). The gist of the method:
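CHO-K1 cells plated overnight at 37C, then exposed 3 h at 37C to compounds at 15 concentrations (0.76% DMSO final). Viability by CellTiter-Glo luminescence after 30 min at room temperature.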

Assay [5] is described as follows: qHTS RealTime-Glo MT Cell Viability Assay in HepG2 cells - 24 hour (AID 1224867). Note: nearly all actives have a fitted effect of over 50% in size. In a few lines: (§1)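 HepG2 suspension premixed with RealTime-Glo reagents is plated at 600 cells per well and left 5 h at 37 C/5% CO2. Compounds in DMSO then go in, and bioluminescence reflecting viable cell number is recorded over 40 h.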
Assay [6] is described as follows: qHTS RealTime-Glo MT Cell Viability Assay in HEK293 cells - 32 hour (AID 1224868). Note: top concentration of the series differs between compounds; nearly all actives have a fitted effect of over 50% in size. The gist of the method: (§2)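 Reads taken at 0, 8, 16, 24, 32 and 40 h from the same wells. HEK293 cells (600/well) carried RealTime-Glo reagents from seeding, with compound added after a 5 h settle at 37 C.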
A short description of assay [7]: A CellTox Green Cytotoxicity Assay to monitor cytotoxicity in HEK293 cells - 0 hour (AID 1224869). Note: nearly all actives have a fitted effect of over 50% in size. The gist of the method: (§3)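 Homogeneous no-lysis format: HEK293 cell suspension mixed with CellTox Green reagent, seeded, incubated 5 h at 37 C/5% CO2, then dosed by pintool with compound in DMSO.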
Assay [8] can be described thus: qHTS RealTime-Glo MT Cell Viability Assay in HepG2 cells - 40 hour (AID 1224870). Note: nearly all actives have a fitted effect of over 50% in size. The gist of the method:
(§4)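 HepG2 cells (600/well) mixed with RealTime-Glo MT reagent, settled 5 h at 37 C/5% CO2 before compound addition. Nonlytic NanoLuc luminescence from viable-cell prosubstrate reduction read repeatedly during 40 h treatment at 37 C.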

Assay [9] can be described thus: A CellTox Green Cytotoxicity Assay to monitor cytotoxicity in HEK293 cells - 40 hour (AID 1224871). Note: nearly all actives have a fitted effect of over 45% in size. Note: potency is the fitted concentration of half-maximal effect. In a few lines: as §3
Assay [10] in a line: qHTS RealTime-Glo MT Cell Viability Assay in HepG2 cells - 8 hour (AID 1224873). Note: nearly all actives have a fitted effect of over 55% in size. The gist of the method: as §4
Assay [11] in a line: qHTS RealTime-Glo MT Cell Viability Assay in HEK293 cells - 40 hour (AID 1224874). Note: nearly all actives have a fitted effect of over 50% in size. The note with it: RealTime-Glo luminescence; max response: active compounds read low. The gist of the method:
(§5)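 Measured as luminescence from the same continuously cultured HEK293 wells at successive time points (0, 8, 16, 24, 32, 40 h) after compound addition. Reagent present from seeding; dosing at 5 h; incubation 37 C.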

The nature of assay [12]: A CellTox Green Cytotoxicity Assay to monitor cytotoxicity in HEK293 cells - 24 hour (AID 1224875). Note: nearly all actives have a fitted effect of over 45% in size. The gist of the method:
as §3

Assay [13] can be described thus: A CellTox Green Cytotoxicity Assay to monitor cytotoxicity in HepG2 cells - 16 hour (AID 1224876). Note: nearly all actives have a fitted effect of over 45% in size. In a few lines:
(§6)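 Fluorescent DNA-binding dye, 600 HepG2 cells/well, 5 h preincubation then compound in DMSO; same plates read at 0–40 h, 37 C.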

The nature of assay [14]: qHTS RealTime-Glo MT Cell Viability Assay in HepG2 cells - 32 hour (AID 1224877). Note: nearly all actives have a fitted effect of over 55% in size. In a few lines:
as §1

A short description of assay [15]: A CellTox Green Cytotoxicity Assay to monitor cytotoxicity in HepG2 cells - 24 hour (AID 1224878). Note: nearly all actives have a fitted effect of over 45% in size. The gist of the method:
as §6

The nature of assay [16]: A CellTox Green Cytotoxicity Assay to monitor cytotoxicity in HepG2 cells - 40 hour (AID 1224879). Note: nearly all actives have a fitted effect of over 40% in size. The gist of the method: as §6
A short description of assay [17]: qHTS RealTime-Glo MT Cell Viability Assay in HEK293 cells - 0 hour (AID 1224880). Note: nearly all actives have a fitted effect of over 45% in size. Note: potency is the fitted concentration of half-maximal effect. In a few lines:
as §5

Assay [18] is described as follows: qHTS RealTime-Glo MT Cell Viability Assay in HEK293 cells - 16 hour (AID 1224872). The gist of the method: as §2
A short description of assay [19]: qHTS assay to identify small molecule antagonists of the estrogen related receptor (ERR) signaling pathway from Tox21 library (AID 1224848). Note: nearly all actives have a fitted effect of over 50% in size. The gist of the method: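 Compounds dissolved in DMSO are pin-transferred onto ERR reporter cells (2,000 per well) that have settled for 6 h at 37 C. Plates then incubate 18 h at 37 C before ONE-Glo luciferase reagent and a luminescence read 30 min later.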

Assay [20] is described as follows: qHTS assay to identify small molecule agonists of the estrogen related receptor (ERR) signaling pathway from Tox21 library (AID 1224849; calls by dose curve; note: nearly all actives have a fitted effect of over 15% in size). The note with it: ERR reporter cell line, ONE-Glo luciferase, 18 h; at 92.4 µM (top of the series) unless noted. In a few lines: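 Reporter cells (ERR, NTP source) treated with Tox21 10K compounds 18 h, 37 C. Readout: ONE-Glo luminescence, 30 min RT.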

Molecules are shown by their SMILES. A number with no mark means an inactive call. Records with an inconclusive call do not appear. Calls of active or inactive are those of the source. Unless noted, calls come from the whole dose curve; as a rule, active = well fitted curve in the direction sought with a large enough effect in the repeat runs; inconclusive = weak or mixed curves; inactive = no such curve, though single readings can be large; an effect the other way counts as inactive or inconclusive.
% is set by controls: 0 for no effect and ±100 for the full control effect.

Turning to `SC1CCCC1`, the Potency result in [1], in assay [2], in assay [4], in assay [5], in [6] and in [7] was “inactive” in each case. For the same compound, the Potency entry in assay [8], in [9], in assay [10], in assay [12], in [13] and in assay [14] was “inactive” in each case. In addition, the Potency entry in assay [15], in [16] and in [17] was “inactive” each time. For the same compound, in [3], the result was inactive. Also, in [11], the max response is 8.94%.
Turning to `O=C=NC1CCC(CC2CCC(N=C=O)CC2)CC1` (stereo not given), the Potency entry in assay [1], in assay [2], in assay [4], in [5], in assay [6] and in assay [7] was “inactive” in each case. Besides, the Potency result in assay [8], in assay [18], in assay [10], in assay [13], in assay [14] and in assay [15] was “inactive” each time. The Potency entry in assay [16] and in assay [17] was “inactive” throughout. In addition, the outcome in [3] was inactive. For the same compound, the Potency in [9] was 49 µM (active).
As for `N#Cc1cc2ccccc2c2ccccc12`, the Potency result in [1], in [2], in [4], in assay [5], in [6] and in assay [7] was “inactive” in each case. In addition, the Potency result in assay [8], in [9], in assay [10], in assay [12], in assay [13] and in assay [14] was “inactive” each time. Moreover, the Potency entry in [15], in [16] and in [17] was “inactive” in each case. Also, in assay [3], the result was inactive. In addition, the max response in [11] was -18.9%.
For the compound `CCCCOCCOCCOCCOCCO`, the Potency result in assay [1], in assay [2], in assay [4], in assay [5], in assay [7] and in assay [8] was “inactive” in each case. Moreover, the Potency entry in assay [9], in [18], in assay [10], in [12], in [13] and in assay [14] was “inactive” in each case. For the same compound, the Potency entry in [15], in [16] and in assay [17] was “inactive” throughout. Also, the result in [3] was inactive. In addition, the max response in assay [11] is -11.7%.
Turning to `CC(C)CCCCCCOC(=O)c1ccc(C(=O)OCCCCCCC(C)C)c(C(=O)OCCCCCCC(C)C)c1`, the Potency entry in [1], in assay [2], in [4], in assay [5], in assay [7] and in [8] was “inactive” each time. The Potency result in assay [9], in assay [18], in assay [10], in assay [12], in [13] and in assay [14] was “inactive” throughout. The Potency result in assay [15], in [16] and in assay [17] was “inactive” throughout. Further, in assay [3], the compound was classed as inactive. For the same compound, in assay [11], the max response is -0.306%.
Consider `O=C(NS(=O)(=O)/C=C/c1cccs1)c1ccc(F)cc1Br`, for which the Potency result in [1], in assay [2], in [4], in assay [5], in assay [7] and in assay [8] was “inactive” throughout. For the same compound, the Potency entry in assay [9], in assay [18], in [10], in [12], in [13] and in assay [14] was “inactive” each time. The Potency entry in [15] and in assay [16] was “inactive” in each case. For the same compound, the result in assay [3] was inactive. The Potency in assay [17] was 19.5 µM (active).
For the compound `CC(C)c1cccc(C(C)C)c1NC(=O)NS(=O)(=O)c1cc(C(C)(C)O)co1`, the Potency entry in assay [1], in assay [2], in assay [4], in [5], in assay [7] and in [8] was “inactive” throughout. The Potency entry in assay [9], in assay [18], in [10], in [12], in [13] and in [14] was “inactive” in each case. Further, the Potency result in assay [15], in assay [16] and in assay [17] was “inactive” each time. Besides, the compound was classed as inactive in assay [3]. The max response in assay [11] was 6.33%.
In the case of `C=C(C)C(=O)OCCOc1ccccc1`, the Potency entry in [1], in assay [2], in assay [19], in [5], in [6] and in assay [7] was “inactive” throughout. Further, the Potency result in assay [8], in [9], in [10], in assay [12], in assay [13] and in assay [14] was “inactive” in each case. Further, the Potency entry in assay [15], in assay [16] and in [17] was “inactive” each time. In addition, the outcome in assay [3] was inactive. Further, the activity change, positive = activation in [20] is 3.64%. In assay [11], the max response was 8.99%.
